Data as given in PubChem BioAssay (Tox21).
“And” between values parts separate entries of the source, which are not always exact repeats. Identical values can stand only once. Inconclusive results are not listed. Some compounds were tested as several samples or in several runs, with calls that do not always agree. The source made the active and inactive calls. Unless noted, calls come from the whole dose curve; as a rule, active = well fitted curve in the direction sought with a large enough effect in the repeat runs; inconclusive = weak or mixed curves; inactive = no such curve, though single readings can be large; an effect the other way counts as inactive or inconclusive.

Key:
[1] = qHTS assay to identify small molecule antagonists of the glucocorticoid receptor (GR) signaling pathway - cell viability counter screen (AID 720693); note: nearly all actives have a fitted effect of over 55% in size
[2] = qHTS assay for identifying genotoxic compounds that show differential cytotoxicity against isogenic chicken DT40 cell lines with known DNA damage response pathways - wild type cell line (AID 743012); note: nearly all actives have a fitted effect of over 60% in size; note: potency is the fitted concentration of half-maximal effect
Method in brief: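 Wild type DT40, 300 cells/well, ~0.5 h settle at 37 C/5% CO2; compounds in DMSO added by pintool; 40 h at 37 C/5% CO2; CellTiter-Glo, 30 min RT; luminescence.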

[3] = qHTS assay for identifying genotoxic compounds that show differential cytotoxicity against isogenic chicken DT40 cell lines with known DNA damage response pathways - Rev3 mutant cell line (AID 743014); note: nearly all actives have a fitted effect of over 55% in size; note: potency is the fitted concentration of half-maximal effect
[4] = qHTS assay for identifying genotoxic compounds that show differential cytotoxicity against isogenic chicken DT40 cell lines with known DNA damage response pathways - Rad54/Ku70 mutant cell line (AID 743015); note: nearly all actives have a fitted effect of over 60% in size; note: potency is the fitted concentration of half-maximal effect
[5] = qHTS assay to identify small molecule antagonists of the androgen receptor (AR) signaling pathway - cell viability counter screen (AID 743033; note: nearly all actives have a fitted effect of over 45% in size)
[6] = qHTS assay to identify small molecule antagonists of the androgen receptor (AR) signaling pathway using the MDA cell line - cell viability counter screen (AID 743041; note: nearly all actives have a fitted effect of over 45% in size)
Method in brief: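 Cells were plated at 3,000 per well and left 5 h. Compounds in DMSO were then pinned in, followed by R1881. After 16 h at 37C, CellTiter-Fluor fluorescence gave viability.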

[7] = qHTS assay to identify small molecule antagonists of the thyroid receptor (TR) signaling pathway (AID 743065); note: nearly all actives have a fitted effect of over 55% in size; note: potency is the fitted concentration of half-maximal effect
Method in brief: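 Antagonism measured as loss of luciferase signal in GH3 cells stably carrying a TRE-luciferase reporter, co-treated with compound and T3 (1 nM final) for 23.5 h at 37 C. Viability was read in the same well by CellTiter-Fluor.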

[8] = system: thyroid hormone receptor (rat, GH3 cells); experiment: qHTS assay to identify small molecule agonists of the thyroid receptor (TR) signaling pathway (AID 743066; calls by dose curve)
[9] = qHTS assay to identify small molecule antagonists of the estrogen receptor alpha (ER-alpha) signaling pathway - cell viability counter screen (AID 743074; calls by dose curve;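 note: HEK293 cells carrying ER-alpha-UAS-bla reporter stimulated with 17beta-estradiol; nearly all actives have a fitted effect of over 45% in size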)
[10] = qHTS assay to identify small molecule antagonists of the estrogen receptor alpha (ER-alpha) signaling pathway using the BG1 cell line - cell viability counter screen (AID 743081);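 note: compound given together with 17beta-estradiol as the ER stimulus; series mostly up to about 70 µM; nearly all actives have a fitted effect of over 45% in size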
[11] = biological target: Aromatase (Homo sapiens) (UniProt P11511); experiment: qHTS assay to identify aromatase inhibitors (AID 743083); note: nearly all actives have a fitted effect of over 55% in size; note: potency is the fitted concentration of half-maximal effect
[12] = biological target: Androgen receptor (Homo sapiens) (UniProt P10275); experiment: qHTS assay to identify small molecule agonists of the androgen receptor (AR) signaling pathway (AID 743036; active = well fitted activation curve with a large enough effect in the signal ratio in the repeat runs, with a control signal flat, not every such curve was filed as active; the % refers to the signal ratio)
Method in brief: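 Quantitative HTS of the Tox21 10K library in HEK293 cells bearing a stably integrated UAS-controlled beta-lactamase reporter. Compound exposure lasted 16 h at 37C. Reporter activity was detected by FRET substrate fluorescence after 2 h at room temperature.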

[13] = biological target: Androgen receptor (Homo sapiens) (UniProt P10275); experiment: qHTS assay to identify small molecule agonists of the androgen receptor (AR) signaling pathway using the MDA cell line (AID 743040; note: nearly all actives have a fitted effect of over 20% in size)
Method in brief: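 Cells plated, 5 h at 37C/0% CO2; compound or DMSO pinned; 16 h at 37C; ONE-Glo added; luminescence measured after 30 min at room temperature. Reporter line: MDA-kb2 with MMTV-luciferase responsive to AR and GR.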

[14] = biological target: Androgen receptor (Homo sapiens) (UniProt P10275); experiment: qHTS assay to identify small molecule antagonists of the androgen receptor (AR) signaling pathway using the MDA cell line (AID 743042; note: nearly all actives have a fitted effect of over 55% in size)
Method in brief: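 Antagonist mode: compounds plus R1881 agonist added to MDA-kb2 AR-luc cells, incubated 16 h at 37C. Luciferase reporter luminescence quantified, with multiplexed CellTiter-Fluor readout for cell viability.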

[15] = qHTS assay to identify small molecule antagonists of the thyroid receptor (TR) signaling pathway - cell viability counter screen (AID 743064); note: nearly all actives have a fitted effect of over 50% in size; note: potency is the fitted concentration of half-maximal effect
Method in brief: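 Rat GH3 pituitary tumor cells stably expressing two TR response elements driving luciferase were plated, rested 4 h, then dosed with library compounds and T3 (1 nM final). After 23.5 h at 37 °C, CellTiter-Fluor was added for 30 min and fluorescence recorded.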

[16] = biological target: Estrogen receptor (Homo sapiens) (UniProt P03372); experiment: qHTS assay to identify small molecule antagonists of the estrogen receptor alpha (ER-alpha) signaling pathway (AID 743069; active = well fitted curve in the direction sought with a large enough effect in the signal ratio in the repeat runs, not every such curve was filed as active; the % refers to the signal ratio)
Method in brief: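 ER-alpha-UAS-bla GripTite HEK293 line; 2% charcoal-stripped FBS overnight; plated, 4 hr 37C/5% CO2; cpd in DMSO + 17beta-estradiol, 18 hr 37C; LiveBLAzer B/G FRET substrate 2 hr RT; fluorescence intensity.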

[17] = biological target: Estrogen receptor (Homo sapiens) (UniProt P03372); experiment: qHTS assay to identify small molecule agonists of the estrogen receptor alpha (ER-alpha) signaling pathway (AID 743075; calls by dose curve;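 note: HEK293 GripTite cells with ER-alpha and UAS-driven beta-lactamase reporter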)
[18] = biological target: Estrogen receptor (Homo sapiens) (UniProt P03372); experiment: qHTS assay to identify small molecule agonists of the estrogen receptor alpha (ER-alpha) signaling pathway using the BG1 cell line (AID 743079); note: nearly all actives have a fitted effect of over 20% in size; note: potency is the fitted concentration of half-maximal effect
[19] = qHTS assay to identify small molecule antagonists of the estrogen receptor alpha (ER-alpha) signaling pathway using the BG1 cell line (AID 743080; calls by dose curve; note: series mostly up to about 70 µM; nearly all actives have a fitted effect of over 25% in size)
Method in brief: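 Antagonist mode: compounds in DMSO were pinned onto BG1-Luc-4E2 cells alongside 17beta-estradiol agonist, incubated 21.5 h, and ERE-driven luciferase measured with ONE-Glo. Cytotoxicity was multiplexed using CellTiter-Fluor fluorescence.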

[20] = biological target: Androgen receptor (Homo sapiens) (UniProt P10275); experiment: qHTS assay to identify small molecule antagonists of the androgen receptor (AR) signaling pathway (AID 743035; active = well fitted inhibition curve with a large enough effect in the signal ratio in the repeat runs, not every such curve was filed as active; the % refers to the signal ratio)
Method in brief: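 Fluorescence from a beta-lactamase FRET substrate (LiveBLAzer B/G, 2 h, room temperature) measured inhibition of R1881-stimulated signaling in GeneBLAzer AR-UAS-bla HEK293 cells exposed to compound for 16 h at 37C.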

Measured: Potency

Aromatase (Homo sapiens), sequence (P11511 whole entry, looked up): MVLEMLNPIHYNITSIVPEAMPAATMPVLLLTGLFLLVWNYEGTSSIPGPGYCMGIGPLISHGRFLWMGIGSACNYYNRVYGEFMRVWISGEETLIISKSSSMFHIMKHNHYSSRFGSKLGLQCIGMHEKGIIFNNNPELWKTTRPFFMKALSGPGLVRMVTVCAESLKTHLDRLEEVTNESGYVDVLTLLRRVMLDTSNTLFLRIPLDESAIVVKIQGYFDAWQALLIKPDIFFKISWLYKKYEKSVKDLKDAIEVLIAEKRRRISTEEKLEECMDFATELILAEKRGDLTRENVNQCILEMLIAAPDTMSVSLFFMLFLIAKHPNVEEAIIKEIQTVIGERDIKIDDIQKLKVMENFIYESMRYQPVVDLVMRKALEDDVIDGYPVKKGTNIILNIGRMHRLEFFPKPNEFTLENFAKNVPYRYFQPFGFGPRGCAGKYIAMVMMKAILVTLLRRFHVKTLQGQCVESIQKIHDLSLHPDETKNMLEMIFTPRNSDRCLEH
Estrogen receptor (Homo sapiens), sequence (P03372 whole entry, looked up): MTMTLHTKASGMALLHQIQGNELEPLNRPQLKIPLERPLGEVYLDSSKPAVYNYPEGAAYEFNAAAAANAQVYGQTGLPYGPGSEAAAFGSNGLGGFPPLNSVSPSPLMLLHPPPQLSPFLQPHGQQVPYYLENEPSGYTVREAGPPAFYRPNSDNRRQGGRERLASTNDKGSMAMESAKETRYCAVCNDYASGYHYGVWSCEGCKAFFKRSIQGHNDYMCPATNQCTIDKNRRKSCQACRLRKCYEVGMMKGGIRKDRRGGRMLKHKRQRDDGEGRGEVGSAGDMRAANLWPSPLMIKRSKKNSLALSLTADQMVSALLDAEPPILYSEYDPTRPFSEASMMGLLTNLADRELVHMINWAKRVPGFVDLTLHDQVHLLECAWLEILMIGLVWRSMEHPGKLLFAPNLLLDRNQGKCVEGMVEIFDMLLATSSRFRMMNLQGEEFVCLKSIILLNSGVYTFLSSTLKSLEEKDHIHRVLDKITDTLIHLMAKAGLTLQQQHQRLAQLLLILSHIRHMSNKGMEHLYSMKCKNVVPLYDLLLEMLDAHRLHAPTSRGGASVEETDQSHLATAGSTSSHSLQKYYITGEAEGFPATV
Androgen receptor (Homo sapiens), sequence (P10275 whole entry, looked up): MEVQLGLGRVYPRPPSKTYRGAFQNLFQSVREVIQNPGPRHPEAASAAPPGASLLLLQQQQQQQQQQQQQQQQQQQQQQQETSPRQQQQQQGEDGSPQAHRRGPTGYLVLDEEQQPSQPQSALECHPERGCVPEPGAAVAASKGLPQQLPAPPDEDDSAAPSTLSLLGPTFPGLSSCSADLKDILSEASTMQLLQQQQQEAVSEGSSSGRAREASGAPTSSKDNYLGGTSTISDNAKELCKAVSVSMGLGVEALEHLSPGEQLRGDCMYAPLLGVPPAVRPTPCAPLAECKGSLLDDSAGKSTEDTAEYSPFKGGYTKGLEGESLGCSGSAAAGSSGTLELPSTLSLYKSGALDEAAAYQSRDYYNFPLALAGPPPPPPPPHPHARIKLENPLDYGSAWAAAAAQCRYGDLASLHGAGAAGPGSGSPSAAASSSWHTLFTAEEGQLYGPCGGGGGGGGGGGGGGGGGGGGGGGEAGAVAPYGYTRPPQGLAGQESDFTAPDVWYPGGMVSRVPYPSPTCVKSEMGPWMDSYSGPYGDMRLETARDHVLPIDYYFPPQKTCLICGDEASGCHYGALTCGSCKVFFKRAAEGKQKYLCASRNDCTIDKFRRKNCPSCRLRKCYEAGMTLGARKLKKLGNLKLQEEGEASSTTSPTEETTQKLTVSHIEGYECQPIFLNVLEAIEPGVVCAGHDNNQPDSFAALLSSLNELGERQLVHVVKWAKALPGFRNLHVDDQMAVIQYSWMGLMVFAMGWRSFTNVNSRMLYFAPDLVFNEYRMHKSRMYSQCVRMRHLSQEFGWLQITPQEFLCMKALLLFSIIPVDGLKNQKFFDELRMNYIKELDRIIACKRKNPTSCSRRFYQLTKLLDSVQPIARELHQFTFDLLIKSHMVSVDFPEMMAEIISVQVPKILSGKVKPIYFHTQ

CC(C)CNCC(C)C
inactive: [1] | [2] | [3] | [4] | [5] | [6] | [7] | [8] | [9] | [10] | [11]

COC(=O)[C@@H](N)Cc1ccc(O)c(O)c1
active: [2] 29.8 µM | [4] 33.5 µM | [15] 21.1 µM | [7] 23.7 µM
inactive: [1] | [5] | [12] | [13] | [6] | [14] | [8] | [9] | [11]

Nc1ccccc1S(=O)(=O)O
inactive: [1] | [2] | [3] | [4] | [5] | [6] | [7] | [8] | [9] | [10] | [11]

C[C@](N)(Cc1ccc(O)cc1)C(=O)O
not listed: [7] | [8] | [12] | [13] | [14] | [15] | [20]
inactive: all other assays above

OC(CCN1CCCCC1)(c1ccccc1)C1CC2C=CC1C2 (stereo not given)
active: [2] 7.5 µM and 9.44 µM | [3] 15 µM and 13.3 µM | [4] 23.7 µM and 21.1 µM | [7] 26.6 µM and 23.7 µM
inactive: [1] | [5] | [8] | [16] | [9] | [17] | [18] | [19] | [11]

CC/C=C\CC/C=C/CO
inactive: [1] | [2] | [3] | [4] | [5] | [6] | [7] | [8] | [9] | [10] | [11]

N[C@@H](C(=O)N[C@@H]1C(=O)N2C(C(=O)O)=C(Cl)CS[C@H]12)c1ccccc1
not listed: [12] | [13] | [14] | [15] | [19] | [20]
inactive: all other assays above

CC[N+](C)(C)c1cccc(O)c1
inactive: [1] | [2] | [3] | [4] | [5] | [6] | [9] | [10] | [11]

NS(=O)(=O)c1cc2c(cc1Cl)NC(C1CC3C=CC1C3)NS2(=O)=O (stereo not given)
not listed: [5] | [19]
inactive: all other assays above

CC(=O)OCC(=O)[C@@]1(O)CC[C@H]2[C@@H]3CCC4=CC(=O)CC[C@]4(C)[C@H]3C(=O)C[C@@]21C
inactive: [1] | [2] | [3] | [4] | [5] | [6] | [16] | [17] | [18] | [10] | [11]

CCOC(=O)CC(C)=O
inactive: [1] | [2] | [3] | [4] | [5] | [6] | [7] | [8] | [10]

CCN(CC)CCNC(=O)c1cc(S(C)(=O)=O)ccc1OC
not listed: [5] | [12] | [13] | [14] | [20]
inactive: all other assays above

Brc1c(NC2=NCCN2)ccc2nccnc12
inactive: [1] | [2] | [3] | [6] | [15] | [7] | [8] | [9] | [10] | [11]

CCO[Si](CCC1CCC2OC2C1)(OCC)OCC (stereo not given)
not listed: [12] | [13] | [14] | [15] | [20]
inactive: all other assays above

CCN(Cc1ccncc1)C(=O)C(CO)c1ccccc1 (stereo not given)
active: [11] 29.8 µM
inactive: [1] | [2] | [3] | [4] | [5] | [6] | [7] | [8] | [9] | [10]

C[N+](C)(C)CC(O)CC(=O)[O-] (stereo not given)
inactive: [1] | [2] | [3] | [4] | [6] | [15] | [7] | [8] | [9] | [10] | [11]

CO/N=C(/C(=O)N[C@@H]1C(=O)N2C(C(=O)OCOC(=O)C(C)(C)C)=C(C)CS[C@H]12)c1csc(N)n1
inactive: [1] | [2] | [3] | [4] | [5] | [6] | [15] | [8] | [10] | [11]

NS(=O)(=O)c1ccc(C(=O)O)cc1
not listed: [3]
inactive: all other assays above

CCOC(=O)Nc1ccc(NCc2ccc(F)cc2)nc1N
active: [2] 26.6 µM
3.35 µM (active) and inactive: [18]
not listed: [4] | [11] | [12] | [13] | [14] | [20]
inactive: all other assays above

O=C(CCCN1CCC(O)(c2cccc(C(F)(F)F)c2)CC1)c1ccc(F)cc1
inactive: [1] | [5] | [9] | [11]
active: [2] 10.6 µM | [3] 11.9 µM | [4] 11.9 µM
